Nine compounds from PubChem BioAssay (NCI) can be followed below.

Assay [1] is described as follows: NCI Yeast Anticancer Drug Screen. Data for the rad50 strain (AID 155).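 Also: 0% = growth of vehicle-only cultures of the same strain.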 The conditions noted are these: S. cerevisiae rad50 strain growth inhibition, hits give high values. In short, it runs like this:
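Relative growth inhibition (compound vs vehicle) was measured in yeast with a defined repair-gene alteration.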

A short description of assay [2]: NCI Yeast Anticancer Drug Screen. Data for the mec2-1 strain (AID 157). The conditions noted are these: S. cerevisiae mec2-1 strain, hits give high values. The essentials: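 Using mec2-1 yeast: add compound, measure growth, express inhibition versus vehicle-treated cultures.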
The nature of assay [3]: NCI Yeast Anticancer Drug Screen. Data for the sgs1 mgt1 strain (AID 161).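 Also: 0% = growth of cultures given vehicle only.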 The conditions noted are these: S. cerevisiae sgs1 mgt1 strain, hits give high values. In short, it runs like this: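 Compounds are added to genetically altered yeast, and growth is compared with cultures given vehicle alone to give percent inhibition.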
The nature of assay [4]: NCI Yeast Anticancer Drug Screen. Data for the cln2 rad14 strain (AID 165).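 Also: 0% = growth equal to vehicle treated cultures.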 The conditions noted are these: S. cerevisiae cln2 rad14 strain, hits give high values. The essentials:
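Yeast strain cln2 rad14, bearing defects in cell cycle control and DNA repair, serves as the test system; values reflect growth inhibition compared with vehicle.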

The nature of assay [5]: NCI Yeast Anticancer Drug Screen. Data for the bub3 strain (AID 167). The conditions noted are these: S. cerevisiae bub3 mutant strain, hits give high values. The essentials: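 Screening used yeast with an engineered genetic alteration affecting cell cycle control. Compound-exposed cultures were compared with vehicle cultures, and reduced growth was taken as inhibition.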

Assay [6] can be described thus: NCI Yeast Anticancer Drug Screen. Data for the mlh1 rad18 strain (AID 175). The conditions noted are these: S. cerevisiae mlh1 rad18 strain growth inhibition, hits give high values. In short, it runs like this:
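Steps: expose repair-defective yeast to compound; measure growth; express inhibition against vehicle-treated controls.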

Setting [7] is: at 5.0 µM (retest, dose inferred, filed as 0.5).
Where [8] appears, read: at 50.0 µM (retest, dose inferred, filed as 5.0).

Structures are written as SMILES. Compounds without any hit were thinned out: in the full panel of roughly 79,000, 15% have a hit. Unmarked numbers belong to inactive results. The source made the active and inactive calls. Rule as the data show it: active = growth inhibition above about 70%; inactive = the rest.

For `CN(C)c1ccccc1CN1CCCN(Cc2ccccc2N(C)C)C1`, the growth inhibition in assay [1] (setting [7]) was -4%; in assay [1] (setting [8]), 7%; in assay [1] (at 50.0 µM), 69.8%; in assay [2] (setting [7]), 8%; in assay [2] (setting [8]), 26%; in assay [2] (at 50.0 µM) it was 50%. The growth inhibition in assay [3] (setting [7]) was 1%; in assay [3] (setting [8]) it was 35%; in assay [3] (at 50.0 µM), 75.2% (active); in assay [4] (setting [7]) it was 0%; in assay [4] (setting [8]), 2%; in assay [4] (at 50.0 µM) it was 4.45%. The growth inhibition in assay [5] (setting [7]) was 2%; in assay [5] (setting [8]) it was 6%; in assay [5] (at 50.0 µM) it was 1.5%; in assay [6] (setting [7]) it was 18%; in assay [6] (setting [8]), 35%; in assay [6] (at 50.0 µM), 63.3%.
`Oc1cc(F)ccc1-c1ccc(F)cc1`: the growth inhibition in assay [1] (setting [7]) was -5%; in assay [1] (setting [8]), 98% (active); in assay [1] (at 50.0 µM), 72.5% (active); in assay [2] (setting [7]) it was 20%; in assay [2] (setting [8]), 99% (active); in assay [2] (at 50.0 µM), 85% (active). In addition, the growth inhibition in assay [3] (setting [7]) was 13%; in assay [3] (setting [8]) it was 97% (active); in assay [3] (at 50.0 µM) it was 47.4%; in assay [4] (setting [7]), -9%; in assay [4] (setting [8]) it was 98% (active); in assay [4] (at 50.0 µM), 60.3%. Moreover, the growth inhibition in assay [5] (setting [7]) is -12%; in assay [5] (setting [8]), 99% (active); in assay [5] (at 50.0 µM), 75.7% (active); in assay [6] (setting [7]), -6%; in assay [6] (setting [8]), 98% (active); in assay [6] (at 50.0 µM), 84.7% (active).
With `COc1ccc(N(C)Sc2ccccc2)cc1`, the growth inhibition in assay [1] (setting [7]) is -12%; in assay [1] (setting [8]), 64%; in assay [1] (at 50.0 µM), 88.2% (active); in assay [2] (setting [7]) it was 18%; in assay [2] (setting [8]), 65%; in assay [2] (at 50.0 µM) it was 49.1%. Moreover, the growth inhibition in assay [3] (setting [7]) is -14%; in assay [3] (setting [8]), 24%; in assay [3] (at 50.0 µM), 67.1%; in assay [4] (setting [7]), 9%; in assay [4] (setting [8]), 63%; in assay [4] (at 50.0 µM), 35.6%. For the same compound, the growth inhibition in assay [5] (setting [7]) is 12%; in assay [5] (setting [8]), 90% (active); in assay [5] (at 50.0 µM), 69.7%; in assay [6] (setting [7]), -10%; in assay [6] (setting [8]), 97% (active); in assay [6] (at 50.0 µM), 71.3% (active).
In the case of `CN1C(OCc2ccccc2)c2c(ccc3c2OCO3)C2C=Cc3cc4c(cc3C21)OCO4` (configuration not stated), the growth inhibition is 47% in assay [1] (setting [7]); 99% (active) in assay [1] (setting [8]); 92.8% (active) in assay [1] (at 50.0 µM); 39% in assay [2] (setting [7]); 99% (active) in assay [2] (setting [8]); 93.2% (active) in assay [2] (at 50.0 µM). In addition, the growth inhibition in assay [3] (setting [7]) is 96% (active); in assay [3] (setting [8]), 100% (active); in assay [3] (at 50.0 µM), 93% (active); in assay [4] (setting [7]), 89% (active); in assay [4] (setting [8]), 98% (active); in assay [4] (at 50.0 µM), 92.7% (active). The growth inhibition is 93% (active) in assay [5] (setting [7]); 99% (active) in assay [5] (setting [8]); 91.8% (active) in assay [5] (at 50.0 µM); 96% (active) in assay [6] (setting [7]); 99% (active) in assay [6] (setting [8]); 91.1% (active) in assay [6] (at 50.0 µM).
Regarding `CC(O)c1c2c(cc3c1CC1(C3)Cc3cc4c(c(C(C)O)c3C1)CCC4)CCC2` (configuration not stated), the growth inhibition in assay [1] (setting [7]) was -18%; in assay [1] (setting [8]) it was 98% (active); in assay [1] (at 50.0 µM) it was 71.1% (active); in assay [2] (setting [7]), -6%; in assay [2] (setting [8]) it was 97% (active); in assay [2] (at 50.0 µM), 81.4% (active). Further, the growth inhibition is -34% in assay [3] (setting [7]); 97% (active) in assay [3] (setting [8]); 85.9% (active) in assay [3] (at 50.0 µM); 1% in assay [4] (setting [7]); 97% (active) in assay [4] (setting [8]); 86.7% (active) in assay [4] (at 50.0 µM). The growth inhibition in assay [5] (setting [7]) was -50%; in assay [5] (setting [8]), 97% (active); in assay [5] (at 50.0 µM), 87.2% (active); in assay [6] (setting [7]) it was -17%; in assay [6] (setting [8]), 97% (active); in assay [6] (at 50.0 µM), 88.3% (active).
Turning to `COc1ccc2c(C)cc(N/N=C/c3cccc(C)n3)nc2c1`, the growth inhibition was -1% in assay [1] (setting [7]); 4% in assay [1] (setting [8]); 75.1% (active) in assay [1] (at 50.0 µM); -2% in assay [2] (setting [7]); 8% in assay [2] (setting [8]); 31.2% in assay [2] (at 50.0 µM). Also, the growth inhibition in assay [3] (setting [7]) is 4%; in assay [3] (setting [8]), 28%; in assay [3] (at 50.0 µM), 97.4% (active); in assay [4] (setting [7]), 5%; in assay [4] (setting [8]), 5%; in assay [4] (at 50.0 µM), 19.1%. For the same compound, the growth inhibition in assay [5] (setting [7]) is -4%; in assay [5] (setting [8]), -4%; in assay [5] (at 50.0 µM), 22.2%; in assay [6] (setting [7]) it was -5%; in assay [6] (setting [8]) it was 19%; in assay [6] (at 50.0 µM), 28.8%.
`C/C([O-])=C1\Cc2ccccc2C1=O.C/C([O-])=C1\Cc2ccccc2C1=O.CC[O-].CC[O-].[Ti+4]`: the growth inhibition was 25% in assay [1] (setting [7]); 25% in assay [1] (setting [8]); 89% (active) in assay [1] (at 50.0 µM); 17% in assay [2] (setting [7]); 17% in assay [2] (setting [8]); 89.4% (active) in assay [2] (at 50.0 µM). The growth inhibition in assay [3] (setting [7]) is 4%; in assay [3] (setting [8]), 4%; in assay [3] (at 50.0 µM) it was 91.5% (active); in assay [4] (setting [7]), 4%; in assay [4] (setting [8]), 4%; in assay [4] (at 50.0 µM), 81% (active). Also, the growth inhibition in assay [5] (setting [7]) was 4%; in assay [5] (setting [8]), 4%; in assay [5] (at 50.0 µM), 88.6% (active); in assay [6] (setting [7]) it was 20%; in assay [6] (setting [8]), 20%; in assay [6] (at 50.0 µM) it was 90.7% (active).
`CCCOC(=O)C(Br)C(Br)C(=O)OCCC` (configuration not stated): the growth inhibition is 60% in assay [1] (setting [7]); 97% (active) in assay [1] (setting [8]); 90.5% (active) in assay [1] (at 50.0 µM); 57% in assay [2] (setting [7]); 98% (active) in assay [2] (setting [8]); 93% (active) in assay [2] (at 50.0 µM). In addition, the growth inhibition in assay [3] (setting [7]) was 36%; in assay [3] (setting [8]), 100% (active); in assay [3] (at 50.0 µM) it was 93.5% (active); in assay [4] (setting [7]), 59%; in assay [4] (setting [8]) it was 101% (active); in assay [4] (at 50.0 µM) it was 91% (active). In addition, the growth inhibition in assay [5] (setting [7]) is 46%; in assay [5] (setting [8]), 100% (active); in assay [5] (at 50.0 µM), 91.8% (active); in assay [6] (setting [7]), 44%; in assay [6] (setting [8]), 98% (active); in assay [6] (at 50.0 µM) it was 90.5% (active).
Regarding `COC(=O)C12OCC34C(CC5C(C)C6=CC(=O)OC6=CC5(C)C3C(O)C1O)OC(=O)C(OC(C)=O)C24` (configuration not stated), the growth inhibition in assay [1] (setting [7]) was 69%; in assay [1] (setting [8]), 99% (active); in assay [1] (at 50.0 µM), 91.6% (active); in assay [2] (setting [7]), 66%; in assay [2] (setting [8]), 99% (active); in assay [2] (at 50.0 µM) it was 93.4% (active). Besides, the growth inhibition in assay [3] (setting [7]) is 63%; in assay [3] (setting [8]) it was 99% (active); in assay [3] (at 50.0 µM), 92.2% (active); in assay [4] (setting [7]), 64%; in assay [4] (setting [8]) it was 99% (active); in assay [4] (at 50.0 µM), 91.7% (active). The growth inhibition was 68% in assay [5] (setting [7]); 99% (active) in assay [5] (setting [8]); 92.5% (active) in assay [5] (at 50.0 µM); 79% (active) in assay [6] (setting [7]); 99% (active) in assay [6] (setting [8]); -22% in assay [6] (at 50.0 µM).
